Source: article PMC3795721, “Screening for Protein-DNA Interactions by Automatable DNA-Protein Interaction ELISA”

Target: AT4G31550 (Arabidopsis thaliana, UniProt Q9SV15 228-325)
Assay: DPI-ELISA; DPI-ELISA, streptavidin 384-well plate, 1-2 pmol biotinylated dsDNA per well, crude native E. coli extract, anti-His detection; buffer as in Brand et al. [46],; high values mean tight binding
Conditions: tags: C-terminal His (pET-DEST42); label: 5' biotin on forward strand; dsDNA, one strand shown

Sequence of AT4G31550 (Q9SV15 228-325): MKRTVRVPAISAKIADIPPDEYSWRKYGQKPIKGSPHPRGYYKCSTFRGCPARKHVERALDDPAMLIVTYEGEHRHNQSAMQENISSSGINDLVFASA

AAAAAAACCCTGTGTCGGCCGATAAAAAA and AAAAAAACTCAACTAGTGAACCACCAAAA are within error of each other in binding signal: 0.58 ± 0.099 absorbance for the first, 0.625 ± 0.0636 absorbance for the second.

Compared with AAAAAACTGGATGCGCTCACCAGTTAAAAA, AAAAAACGTTGAACCTGGGCCTCAACAAAA is higher in binding signal: 0.52 ± 0.099 absorbance for the first, 1.39 ± 0.191 absorbance for the second.

AAAAAAATCCATATTATTGCTACCCGAAAA and AAAAAAAGTTACCAGTACGCGTCGGGAAAA are within error of each other in binding signal: 0.595 ± 0.0636 absorbance for the first, 0.64 ± 0.141 absorbance for the second.

AAAAAAGCCATCATGGTTAGTGTACAAAAA and AAAAAAACGCTATATATTGGTGCTAGAAAA are within error of each other in binding signal: 0.665 ± 0.148 absorbance for the first, 0.695 ± 0.134 absorbance for the second.

AAAAAACTGCTTGCCCCTGTCTCCATAAAA and AAAAAATGTGGTTACGGCCTCGATGAAAAA are within error of each other in binding signal: 0.67 ± 0.17 absorbance for the first, 0.565 ± 0.106 absorbance for the second.

AAAAAATTCGTATCTGTACCCTATGCAAAA and AAAAAATGTCCATCTTGCGTCTGTATAAAA are the same in binding signal: 0.79 ± 0.283 absorbance for the first, 0.79 ± 0.212 absorbance for the second.

AAAAAATTGCATTCCACCCTTAGGTTAAAA and AAAAAATCATCTCTATGTTATTGTTGAAAA are within error of each other in binding signal: 0.495 ± 0.106 absorbance for the first, 0.58 ± 0.113 absorbance for the second.

AAAAAACGTTAACACTGATTTAGGGTAAAA and AAAAAAAGTTCCAGGTCCGATGCTCAAAAA are within error of each other in binding signal: 0.595 ± 0.0778 absorbance for the first, 0.805 ± 0.318 absorbance for the second.

AAAAAAACGGGTTGTGAATGTGGAAGAAAA and AAAAAATATGTAGCTGCCGTTACGCTAAAA are within error of each other in binding signal: 0.575 ± 0.148 absorbance for the first, 0.54 ± 0.212 absorbance for the second.

First: AAAAAACCGTATGTATATCTATATGTAAAA
Second: AAAAAAGGCCACGGTAACCCCTTTTGAAAA
The binding signal of the first is lower: 0.42 ± 0.113 absorbance for the first, 0.695 ± 0.12 absorbance for the second.

AAAAAAGTCTCACCTTTAGTCTTAATAAAA and AAAAAAGTACATGCGTAGATAATGTTAAAA are within error of each other in binding signal: 0.64 ± 0.0283 absorbance for the first, 0.59 ± 0.127 absorbance for the second.

AAAAAATGGGGCTCTGGCCCACCGTAAAAA and AAAAAAGAGAATTGTCAGTGCCCAACAAAA are within error of each other in binding signal: 0.525 ± 0.0778 absorbance for the first, 0.705 ± 0.106 absorbance for the second.

First: AAAAAACATCGCTGTCGTTGACGTTGAAAA
Second: AAAAAATAAATCGCGGCTACTGCTTCAAAA
The binding signal of the first is higher: 3.48 ± 0.474 absorbance for the first, 0.55 ± 0.141 absorbance for the second.

Compared with AAAAAATGGATCTTTACTTTAGGCCAAAAA, AAAAAAGACACTCTAATTCCGTAGGCAAAA is lower in binding signal: 0.92 ± 0.424 absorbance for the first, 0.405 ± 0.0495 absorbance for the second.

AAAAAATCGCGTCCGTGCTCAATCCAAAAA and AAAAAATGCTATCCGTGTCTATGCCAAAAA are within error of each other in binding signal: 0.48 ± 0.0566 absorbance for the first, 0.54 ± 0.0707 absorbance for the second.

AAAAAACCCATCCTTCGTTCCATCGTAAAA and AAAAAAACTATAGTCTTTGTCATGATAAAA are within error of each other in binding signal: 0.76 ± 0.141 absorbance for the first, 0.64 ± 0.0707 absorbance for the second.

AAAAAACCCTAACGAATGCTTTTCGGAAAA and AAAAAATCCCCCCGTTTCACTCTTGCAAAA are the same in binding signal: 0.66 ± 0.0849 absorbance for the first, 0.66 ± 0.141 absorbance for the second.

AAAAAAGTGTTAGATTGTAGTTGATAAAA and AAAAAATCGTAAATGCCCATAGCCGTAAAA are within error of each other in binding signal: 0.675 ± 0.106 absorbance for the first, 0.555 ± 0.106 absorbance for the second.

AAAAAACGGAAGATCGTGACTGCTAGAAAA and AAAAAACACTTAACTGAGTGGGATTGAAAA are within error of each other in binding signal: 0.715 ± 0.0354 absorbance for the first, 0.705 ± 0.134 absorbance for the second.
